Measured values published in PMC5540273 (PLoS ONE, 2017).
Several values for one entry are separate records, joined by “and”; a condition that tells them apart may be missing. Identical values can stand only once. Like-named read-outs stand apart in the source and are kept apart here.

Experiments:
Details in all cases: concentration: 1 μM, replicates: in singlicate, n = 1
MEK1 = system: T1, MEK1
T1 construct: gene MAP2K1

MEK2 = system: T2, MEK2
T2 construct: gene MAP2K2

MEK3 = system: T3, MEK3
T3 construct: gene MAP2K3

MEK4 = system: T4, MEK4
T4 construct: gene MAP2K4

MEK5 = system: T5, MEK5
T5 construct: gene MAP2K5

MEK6 = system: T6, MEK6
T6 construct: gene MAP2K6

MELK = system: MELK
MERTK = system: MERTK
MET = system: MET
MINK = system: T7, MINK
T7 construct: gene MINK1
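Note: KINOMEscan kinase panel screen.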

Compound	%Inh (MEK1)	%Inh (MEK2)	%Inh (MEK3)	%Inh (MEK4)	%Inh (MEK5)	%Inh (MEK6)	%Inh (MELK)	%Inh (MERTK)	%Inh (MET)	%Inh (MINK)	%Inh (MEK1; 1 µM)	%Inh (MEK4; 1 µM)	%Inh (MEK6; 1 µM)	%Inh (MELK; 1 µM)	%Inh (MERTK; 1 µM)	%Inh (MET; 1 µM)	%Inh (MINK; 1 µM)	%Inh (MEK2; 1 µM)	%Inh (MEK3; 1 µM)	%Inh (MEK5; 1 µM)
Cc1ccc(C(=O)NCC(N)=O)cc1-n1c(C)cc(OCc2ccc(F)cc2F)c(Br)c1=O	0%	26%	0%	0%	2%	13%	24%	3%	15%	0%	–	–	–	–	–	–	–	–	–	–
Nc1nc(-c2ccc3c(N)n[nH]c3c2)cc(N2CCCC2)n1 [GSK2227430]	0%	64%	0%	0%	7%	8%	0%	8%	0%	10%	–	–	–	–	–	–	–	–	–	–
O=C(NCCNc1ccnc(Nc2ccc(F)cc2)n1)c1cc2ccccc2s1 [GSK1379874]	0%	0%	41%	29%	22%	0%	0%	0%	0%	7%	–	–	–	–	–	–	–	–	–	–
Cc1cn2c(=O)cc(N3CCOCC3)nc2n1Cc1cccc(Cl)c1Cl [GSK2334006]	11%	0%	0%	17%	54%	0%	17%	5%	0%	0%	–	–	–	–	–	–	–	–	–	–
COC(=O)Nc1nc2cc(Oc3ccc(NC(=O)Nc4cc(F)ccc4F)cc3)ccc2[nH]1.Cl [GW701424]	0%	0%	0%	15%	12%	0%	10%	90.8%	40%	5%	–	–	–	–	–	–	–	–	–	–
Cc1ccc(NC(=O)c2ccnc(N3CCN(C)CC3)c2)cc1-c1ccc(C(=O)NCC2CC2)cc1 [GW775604]	3%	25%	1%	0%	2%	11%	0%	0%	0%	0%	–	–	–	–	–	–	–	–	–	–
O=c1cc(N2CCOCC2)nc2n(Cc3cccc(F)c3)ccn12 [GSK2297430]	0%	0%	0%	0%	31%	0%	18%	16%	0%	0%	–	–	–	–	–	–	–	–	–	–
COc1cc(Nc2nccc(N3CCC(NC(=O)c4cccc(NC(C)=O)c4)C3)n2)cc(OC)c1OC (stereo not drawn) [GSK1379754]	0%	0%	7%	17%	93.5%	0%	19%	30%	21%	27%	–	–	–	–	–	–	–	–	–	–
Cn1cc(-c2ccc3c(c2)CCN3C(=O)Cc2ccccc2Cl)c2c(N)ncnc21 [GSK2608885]	70%	90.6%	3%	17%	99.7%	47%	0%	93.2%	88%	8%	–	–	–	–	–	–	–	–	–	–
O=C(NOCC1CC1)c1ccc(F)c(F)c1Nc1ccc(I)cc1Cl	64%	47%	0%	0%	0%	0%	0%	0%	0%	0%	–	–	–	–	–	–	–	–	–	–
N#Cc1ccc(-c2cc(-c3c[nH]nc3-c3ccccn3)ccn2)cc1 [GW693028]	0%	0%	0%	1%	13%	0%	0%	15%	0%	76%	–	–	–	–	–	–	–	–	–	–
O=c1cc(N2CCOCC2)nc2n(Cc3cccc(Cl)c3Cl)c(C3CC3)nn12 [GSK2358994]	17%	13%	22%	0%	6%	17%	3%	34%	0%	0%	–	–	–	–	–	–	–	–	–	–
Cc1cccc(-c2nc(-c3ccc(S(C)(=O)=O)cc3)sc2-c2ccncc2)c1	2%	1%	0%	27%	12%	14%	5%	12%	10%	16%	–	–	–	–	–	–	–	–	–	–
COc1cc2c(cc1OCCN1CCN(C)CC1)ncc1c3ccc(C#N)cc3[nH]c21	34%	80%	9%	0%	99.9%	11%	51%	0%	0%	93%	–	–	–	–	–	–	–	–	–	–
CN(C1=C(c2ccccc2)C(=O)NC1=O)c1ccccc1 [SB-334860]	0%	0%	7%	14%	34%	0%	24%	0%	0%	23%	–	–	–	–	–	–	–	–	–	–
CCc1nc(-c2cccc(C)c2)c(-c2ccnc(NCc3ccccc3)c2)s1	0%	1%	0%	9%	1%	6%	0%	0%	0%	2%	–	–	–	–	–	–	–	–	–	–
Cc1cccc(-c2nc(Nc3ccc4ncsc4c3)c3ccccc3n2)n1 [GW867588]	2%	3%	3%	0%	12%	0%	5%	0%	0%	0%	–	–	–	–	–	–	–	–	–	–

Compound	%Inh (MEK1)	%Inh (MEK2)	%Inh (MEK3)	%Inh (MEK4)	%Inh (MEK5)	%Inh (MEK6)	%Inh (MELK)	%Inh (MERTK)	%Inh (MET)	%Inh (MINK)	%Inh (MEK1; 1 µM)	%Inh (MEK4; 1 µM)	%Inh (MEK6; 1 µM)	%Inh (MELK; 1 µM)	%Inh (MERTK; 1 µM)	%Inh (MET; 1 µM)	%Inh (MINK; 1 µM)	%Inh (MEK2; 1 µM)	%Inh (MEK3; 1 µM)	%Inh (MEK5; 1 µM)
[2H]C([2H])(c1cccc(C(F)(F)F)c1C)n1ccn2c(=O)nc(N3CCOCC3)cc12 [GSK2336394]	0%	0%	0%	35%	1%	0%	0%	0%	0%	0%	–	–	–	–	–	–	–	–	–	–
COCCNC(=O)c1ccc(-c2cc(C(=O)NC3CC3)cc(F)c2C)cc1 [GW868318]	25%	32%	29%	34%	53%	0%	0%	0%	0%	23%	–	–	–	–	–	–	–	–	–	–
O=c1cc(N2CCOCC2)nc2n(Cc3cccc4ccccc34)ccn12 [GSK2333389]	0%	0%	0%	3%	18%	0%	0%	23%	0%	0%	–	–	–	–	–	–	–	–	–	–
NS(=O)(=O)c1cccc(-c2ccc3nccc(-c4cccc(S(N)(=O)=O)c4)c3c2)c1 [GW867253]	23%	30%	38%	15%	41%	7%	0%	14%	0%	27%	–	–	–	–	–	–	–	–	–	–
CC(C)(C)n1cnc2c(N)ncnc21 [SKF-97359]	0%	0%	39%	0%	8%	0%	0%	0%	0%	0%	–	–	–	–	–	–	–	–	–	–
CN1c2ccc(CNc3ccc(F)cc3)cc2-c2c(cnn2C)S1(=O)=O	11%	18%	13%	22%	31%	0%	0%	0%	0%	26%	–	–	–	–	–	–	–	–	–	–
NS(=O)(=O)CCc1cccc(Nc2nccc(-c3c(-c4cccc(NC(=O)c5c(F)cccc5F)c4)nn4ccccc34)n2)c1 [GSK336735]	82%	76%	12%	36%	99.7%	47%	24%	87%	83%	62%	–	–	–	–	–	–	–	–	–	–
COc1ccc(S(=O)(=O)NC2CCN(c3cc(C)nc(Nc4cccc(C#N)c4)n3)CC2)cc1.O=C(O)C(F)(F)F [GSK1653539]	0%	0%	0%	0%	1%	0%	0%	0%	0%	0%	–	–	–	–	–	–	–	–	–	–
Fc1ccc(-c2ncn(CCCN3CCOCC3)c2-c2ccccn2)cc1 [SB-211742]	6%	31%	0%	0%	0%	0%	18%	0%	13%	0%	–	–	–	–	–	–	–	–	–	–
O=c1cc(N2CCOCC2)nc2n(Cc3cccc(C(F)(F)F)c3)ccn12 [GSK2297543]	0%	0%	0%	31%	0%	0%	4%	0%	0%	0%	–	–	–	–	–	–	–	–	–	–
COc1ccc(CNC(=O)NC2CCN(c3ccnc(Nc4ccc(OC)cc4)n3)C2)cc1 (stereo not drawn) [GSK1379727]	0%	0%	0%	17%	37%	0%	4%	16%	0%	4%	–	–	–	–	–	–	–	–	–	–
CC(C)(CN)c1nc(-c2ccc(Cl)c(O)c2)c(-c2ccncc2)[nH]1.O=C(O)C(F)(F)F [SB-477794]	–	20%	0%	–	99.5%	–	–	–	–	–	14% and 2%	0% and 8%	0% and 100%	25% and 51%	32% and 45%	0% and 12%	91.7% and 93.9%	–	–	–
Nc1nccc(-c2c(-c3ccc(F)cc3)ncn2C2CCN(CC(F)(F)F)CC2)n1 [SB-236560]	0%	0%	30%	0%	10%	0%	0%	9%	0%	43%	–	–	–	–	–	–	–	–	–	–
N#Cc1c(N2CCOCC2)sc(-c2ccn[nH]2)c1-c1ccc(Cl)cc1	5%	9%	12%	0%	29%	0%	0%	0%	0%	12%	–	–	–	–	–	–	–	–	–	–
NCCNS(=O)(=O)c1ccc(-c2ccnc3[nH]ccc23)cc1 [GSK977617]	–	–	–	–	–	–	–	–	–	–	24% and 17%	42% and 23%	18% and 11%	99.2% and 95.2%	73% and 57%	20% and 0%	48% and 34%	52% and 48%	46% and 21%	88% and 70%
CCn1cnc2c(N)ncnc21 [GW345098]	26%	20%	26%	11%	1%	0%	0%	25%	2%	5%	–	–	–	–	–	–	–	–	–	–
